PubChem BioAssay (NCATS)
Records with an inconclusive call do not appear. A call without a number means that no potency is given here. The source made the active and inactive calls. The call rests on the fitted dose curve; in most records, active means well fitted cell-killing curve with a large enough effect; inconclusive means small, poorly fitted or top-dose-only effect, or effect the other way; inactive means flat fitted curve, though single readings scatter.

The molecules below were run on C33A (assay: Primary qHTS to identify gynecologic anti-cancer compounds using libraries of approved drugs and bioactive compounds (AID 1345084; further: nearly all actives have a fitted effect of over 55% in size)). Conditions: Gynecologic cancer cell panel viability, ATPlite luminescence, 48 h; series mostly up to 57.5 µM.
Method in brief: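 In this quantitative HTS, cell killing is estimated from loss of ATP-dependent luciferase light. Cells see five compound concentrations over a 48 h exposure.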
Potency means the concentration at half of the fitted maximal effect.

Which Potency does the source give for `CC(=O)O[C@H]1CC[C@]2(C)[C@H]3CC[C@]4(C)Oc5oc(C)cc(=O)c5C[C@H]4[C@]3(C)CC[C@H]2C1(C)C` here?
Its Potency is “inactive”.

Which Potency does the source give for `CC(=O)CC(=O)Nc1ccc(Cl)c(C(F)(F)F)c1` here?
Its Potency is “inactive”.

With `CC(C)(O)C1Cc2c(ccc(C(=O)CCc3ccccc3)c2O)O1` (stereo not given) as the molecule, how does the Potency read?
The Potency was 11.2 µM (active).

With `CCn1c(=O)c(-c2ccc(-c3cncs3)cc2Cl)cc2cnc(Nc3ccc(N4CCN(C)CC4)cc3)nc21` as the molecule, how does the Potency read?
Its Potency is “inactive”.

`CCNC(=O)C#Cc1ccc2c(C(=Nc3ccc(CN(C)C)cc3)c3ccccc3)c(O)[nH]c2c1` was tested. Which Potency did it give?
Its Potency is “inactive”.

Which Potency does the source give for `CC1(C)CN(C(=O)c2ccc(-c3cccc4nc(NC(=O)C5CC5)nn34)cc2)C1` here?
Its Potency is “inactive”.

How did the Potency turn out when `CC(C)c1cccc(C(C)C)c1NC(=O)Nc1ccc(Sc2ccc([N+](=O)[O-])cc2)cc1` was run?
Its Potency is “inactive”.

For `FC(F)(F)c1ccccc1-c1cc(C(F)(F)F)c2nc(C3=NOC4(CCCCC4)C3)[nH]c2c1`, which Potency is on record?
Its Potency is “inactive”.

`C=C1CC[C@@H]2[C@](C)(CO)[C@H](O)CC[C@@]2(C)[C@@H]1CC(=O)C1=CCOC1=O` was tested. Which Potency did it give?
Its Potency is “inactive”.

With `CC(NC(=O)Cc1cc(F)cc(F)c1)C(=O)NC1C(=O)N(C)c2ccccc2-c2ccccc21` (stereo not given) as the molecule, how does the Potency read?
The Potency was “inactive”.

For `COc1cc2ncnc(Oc3ccc(CC(=O)Nc4cnn(C(C)C)c4)cc3)c2cc1OC`, which Potency is on record?
The Potency was “inactive”.

With `C=C1C(=O)O[C@@H]2[C@H]3C(C)=CC(=O)C3=C(C)[C@@H](OC(=O)/C(C)=C\C)[C@H](O)[C@@H]12` as the molecule, how does the Potency read?
The Potency was “inactive”.

With `CC(C)(C)[C@H](NC(=O)c1ccc(N)c(Cl)c1)C(=O)N1CCC[C@H]1C(=O)N[C@H](C#N)CC(=O)O` as the molecule, how does the Potency read?
Its Potency is “inactive”.

Which Potency does the source give for `O=c1cc(N2CCOCC2)nc2c3ccccc3ccn12` here?
The Potency was “inactive”.

Which Potency does the source give for `CCOC(=O)c1csc(Nc2ccc(Cl)cc2)n1` here?
The Potency was “inactive”.

For `CCN(CC)C(=O)c1ccc(Nc2nc(OCC3CCCCC3)c3[nH]cnc3n2)cc1`, which Potency is on record?
Its Potency is “inactive”.

Which Potency does the source give for `Cc1ccc(-c2ncccn2)c(C(=O)N2C[C@H](COc3ccc(F)cn3)CC[C@H]2C)c1` here?
Its Potency is “inactive”.

With `CC(=O)O[C@H]1CC(C)(C)CC2[C@]13CO[C@@]21CCC2[C@@]4(C)CC[C@H](O[C@@H]5OC[C@H](O[C@@H]6O[C@H](CO)[C@@H](O)[C@H](O)[C@H]6O[C@@H]6OC[C@@H](O)[C@H](O)[C@H]6O)[C@H](O)[C@H]5O[C@@H]5O[C@H](CO)[C@@H](O)[C@H](O)[C@H]5O)[C@@](C)(CO)C4CC[C@@]2(C)[C@]1(C)C[C@H]3O` (stereo not given in full) as the molecule, how does the activity change, negative = cytotoxicity read?
Its activity change, negative = cytotoxicity is -17.3% [at 11.6 µM] (inactive).

For `CC(C)NC(=O)N1CC[C@H](N=C2Nc3cc(F)ccc3N(CC(F)F)c3ccc(Cl)cc32)C1`, which activity change, negative = cytotoxicity is on record?
Its activity change, negative = cytotoxicity is 7.02% [at 11.6 µM] (inactive).

For `O=C(Nc1nnc(-c2ccc3c(c2)OCCO3)o1)C1CCCCC1`, which Potency is on record?
Its Potency is “inactive”.
